Most compounds without a hit are left out; they make up all but 4.1% or so of the library.
TIM10 inh – inhibits growth of TIM10 yeast strain. inhibition, % at 10 µM. S. cerevisiae TIM10 strain growth, BacTiter-Glo luminescence, 24 h. actives 1.4% (n = 330,000);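 active = inhibition of 40% or more at the single tested concentration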;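 also: wild-type TIM10 isogenic control strain grown at permissive 25 °C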
PfHsp90 set2 – inhibits growth of yeast expressing Plasmodium falciparum Hsp90; S. cerevisiae expressing PfHsp90, BacTiter-Glo ATP, 48 h; yeast lacking PDR1 and PDR3 efflux regulators; inhibition, % at 9.4 µM; actives 0.32% (n = 310,000);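 active = every replicate shows inhibition above about 80%, whatever the replicate mean, limit read from the data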;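 also: 0% = DMSO neutral controls and 100% = 20 µM radicicol positive controls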
tim23-1 inh – tim23-1 yeast growth inhibition | S. cerevisiae tim23-1 growth, BacTiter-Glo luminescence, 24 h | actives 1.3% (n = 330,000) | AID 463212 | inhibition, % at 20 µM;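 active = growth inhibition of the mutant yeast at or above 50%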;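 also: temperature-sensitive mutant grown at 25 °C; plate controls were DMSO-treated mutant yeast for no effect and medium wells lacking yeast for full effect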
NALP1 yeast inh – NALP1 inhibition | AID 2071 | inhibition, % at 10 µM | S. cerevisiae NALP1/ASC/caspase-1 growth, X-gal OD620, 72 h | actives 0.61% (n = 280,000); in the data active = inhibition mostly above about 24%, no sharp cut-off; inactive = mostly below about 32%
NLRP3 yeast inh – blocks the NALP3 inflammasome reconstituted in yeast; AID 2825; Yeast reconstituted NLRP3/ASC/caspase-1, beta-gal luminescence, 24 h; actives 0.39% (n = 330,000); inhibition, % at 10 µM;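 active = inhibition of 50% or more; inactive = inhibition below 50%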;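 also: plate controls were induced DMSO wells for no effect and uninduced yeast grown without galactose for full effect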
tim10-1 inh – tim10-1 yeast growth inhibition | S. cerevisiae tim10-1 ts strain growth, BacTiter-Glo, 24 h | inhibition, % at 20 µM | actives 2.2% (n = 330,000) | AID 463190;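 active = inhibition of at least 40%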;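 also: mutant grown at 25 °C; 0% = DMSO wells with yeast and 100% = wells holding no yeast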
* marks the source's active call; other numbers are inactive results; x = no result given.

SMILES | TIM10 inh | PfHsp90 set2 | tim23-1 inh | NALP1 yeast inh | NLRP3 yeast inh | tim10-1 inh
CC(=O)Nc1ccc(Nc2cc(C(C)C)nc3c(-c4ccccc4)c(C)nn23)cc1 | 24 | 108* | 45 | 18 | 20 | 33
CCOC(=O)C1CCCN(C(=O)Nc2c(-c3ccccc3)noc2C)C1 (stereo not drawn) | 2 | 6 | -12 | 36* | 10 | -6
Cc1ccc(C2(c3ccccc3)NC(=O)N(CC(=O)NCc3ccco3)C2=O)cc1C (stereo not drawn) | 4 | -11 | 7 | x | 12 | 7
C1CCC(C(CC2CCCCN2)C2CCCCC2)CC1 (stereo not drawn) | 22 | 8 | -5 | 71* | 48 | 3
O=C(CN1CCSC1=NCc1ccccc1)c1ccc(Cl)c(Cl)c1 | 8 | 4 | 14 | 46* | 32 | 0
Cc1noc(C)c1S(=O)(=O)N1CCCC(C(=O)NCc2ccccc2Cl)C1 (stereo not drawn) | -7 | 3 | -4 | 5 | 6 | -8
COc1ccc(-n2cc(CN(C)CCO)c(-c3cccc(F)c3)n2)cc1 | -11 | -21 | 7 | 24* | 21 | 14
CCOCCCNCc1cn(-c2ccc(F)cc2F)nc1-c1ccccc1C | 24 | -20 | 15 | 27* | 12 | 25
O=c1cc(O)c(-c2ccc(Cl)cc2)c(Cl)[nH]1 | -20 | 24 | -2 | x | 6 | 2
Cc1cc(N2CCN(c3ccccc3)CC2)n2cc(-c3ccccc3)nc2n1 | 19 | 3 | 45 | 9 | 13 | 34
Cc1ccc(NC(=O)NC(=O)COc2ccccc2C(N)=O)c(C)c1 | -15 | x | -6 | x | 26 | -8
O=S(=O)(c1c(F)cccc1F)N(CCc1ccc(F)cc1)C[C@@H](O)COCc1ccccc1 | x | 120* | x | x | x | x
CCCn1c(=O)c(C(=O)NCCc2ccc(OC)cc2)c(O)c2ccccc21 | 4 | 4 | 14 | 12 | 22 | -25
CCN1CCN(C(c2ccc(C(F)(F)F)cc2)c2ccc3cccnc3c2O)CC1 (stereo not drawn) | -54 | 121* | 49 | 18 | 44 | 28
Cc1ccc(C(c2ccc(C)c(C)c2)C(O)C2OC(=O)C(O)C2O)cc1C (stereo not drawn) | x | -10 | x | x | x | x
CC(C)(C#N)Nc1ccccc1 | 12 | 20 | 8 | 18* | 18 | 4
OC(CNCCc1ccc(Cl)cc1)COc1cc(Cl)ccc1Cl (stereo not drawn) | -63 | -9 | -39 | 26 | 37 | -113
COc1ccc(N2C(=O)CC(c3ccc([N+](=O)[O-])cc3)C2=O)cc1 (stereo not drawn) | 11 | 33 | 14 | 20 | 22 | 24
CCCCCCc1c(O)nc(SCC(=O)O)[nH]c1=O | x | 35 | x | 33* | x | x
Cc1cccc(C)c1NC(=O)CN1C(=O)S/C(=C\c2cccn2C)C1=O | 13 | 17 | 5 | 40* | 8 | 13
CCc1ccc(NC(=O)c2ccccc2NC(=O)C2CCCO2)cc1 (stereo not drawn) | 25 | -5 | 23 | 43* | -13 | 30
c1ccc(Oc2nc(N3CCOCC3)nc(N3CCOCC3)n2)cc1 | 7 | -8 | 26 | 4 | 23 | 19
CCOC(=O)/C(=C\c1cccnc1)C(=O)c1cc(C(C)=O)c(Nc2ccccc2)s1 | 28 | 103* | 47 | 5 | 27 | 14
Cc1nnc(SCC(=O)NCC2COc3ccccc3O2)s1 (stereo not drawn) | -6 | 2 | -5 | x | 16 | -8
N/C(=N\OC(=O)c1ccc(Cl)cc1)c1nonc1N | 23 | 1 | 24 | 34 | 35 | 34
SMILES | TIM10 inh | PfHsp90 set2 | tim23-1 inh | NALP1 yeast inh | NLRP3 yeast inh | tim10-1 inh
Cc1ccc(NC(=O)c2cc(N3C(=O)C=CC3=O)ccc2N2CCOCC2)cc1 | x | 106* | x | -8 | x | x
CC(=NNC(=S)N1CCC1)c1ccccn1 | x | 107* | x | x | x | x
Cc1ccc(C(=O)NCC2(c3ccccc3)CCCC2)cc1 | 16 | 8 | 18 | -5 | 29 | 14
CN1CCN(CC(=O)N(Cc2c(C#N)c3ccccc3n2C)c2ccccc2)CC1 | 9 | 14 | 17 | 30* | 8 | 12
CC(C)(O)C#Cc1ccc(CN2CCCC(CNC(=O)c3ccco3)C2)cc1 (stereo not drawn) | 7 | -5 | -5 | 22 | -7 | -11
COc1cccc(CNC(=O)N2CCN(c3ccccc3)CC2)c1 | 4 | -15 | 6 | 3 | 5 | -24
CC(C)Oc1ccc(C(=O)N(CN2CCCC2=O)c2ccc(F)cc2)cc1 | 1 | -26 | 3 | 41* | -3 | 19
O=C(NC(=S)N(CCO)Cc1ccccc1)c1cc(Br)ccc1Cl | 16 | -5 | 23 | -3 | 4 | 13
CC(C)(C)c1nc2c(C#N)c(-c3ccc(Cl)cc3)ccn2n1 | -9 | -13 | 39 | 38* | 18 | 37
O=C1OC=NC1=Cc1ccccc1 | x | -9 | x | x | x | x
COc1ccc(-c2cccc(NC(=O)c3ccco3)c2)nn1 | 2 | -19 | 16 | x | 20 | -6
COc1cnc(-c2ccccn2)nc1Oc1ccccc1 | -38 | -5 | -8 | 21* | 12 | -5
O=C(O)CC/C(=N/Nc1ccc([N+](=O)[O-])cc1)C(=O)O | 12 | 100* | -29 | 34 | 11 | -54
COc1ccc(CCn2c(SCCN3CCCCC3)nc3ccccc3c2=O)cc1OC | 10 | 0 | -3 | 34* | -3 | 7
COc1ccc(S(=O)(=O)n2[nH]c(=O)c(CCO)c2C)cc1 | 0 | -1 | 2 | 29* | 4 | -12
C(=N\N(Cc1ccccc1)c1ccccc1)/c1ccco1 | 19 | 0 | 26 | -4 | -8 | 35
O=C(COC(=O)Cn1cnc2ccccc21)Nc1cccc(S(=O)(=O)N2CCOCC2)c1 | 18 | 14 | 5 | -3 | -5 | -3
CCN(CC(=O)Nc1ccccc1C(F)(F)F)C(=O)C1=COCCO1 | -7 | -2 | 6 | x | 16 | -5
Cc1ccc(S(=O)(=O)NC2CC(C)(C)NC(C)(C)C2)cc1C | -1 | -9 | -11 | -1 | -12 | -9
Cn1ccsc1=NC(=O)c1ccc(OC(F)(F)F)cc1 | 16 | 6 | 20 | 19 | 50 | 2
O=[N+]([O-])c1ccc(OCCOc2ccccc2/C=N/n2cnnc2)cc1 | 30 | x | -1 | 34* | 2 | 8
OC(CNCCC(c1ccccc1)c1ccccc1)COc1ccccc1 (stereo not drawn) | 17 | 0 | 15 | 33* | 23 | 22
C[C@H]1CN([C@@H](C)CO)C(=O)c2cccc(NC(=O)c3nc4ccccc4s3)c2O[C@H]1CN(C)C(=O)Nc1ccc(F)cc1 | -5 | -12 | 18 | x | 19 | 14
CC(C)c1ccc(/C=C2\CC/C(=C\C=N\N(C)C)C2=O)cc1 | 27 | x | 32 | 44* | 7 | 37
Cc1ccc(NC(=O)Nc2ncccc2C)cc1 | 11 | 16 | 12 | 11 | 43 | 0

Source: PubChem (several laboratories)
